Data as given in PubChem BioAssay (NCATS).
Inconclusive results are not listed. Entries that show only a call come without a potency. Values without a mark were called inactive. Calls of active or inactive are those of the source. Calls come from the whole dose curve; as a rule, active = well fitted curve in the direction sought with a large enough effect; inconclusive = small, poorly fitted or top-dose-only effect, or another doubt; inactive = no such curve, though single readings can be large; an effect the other way counts as inactive or inconclusive. *1 amine or outer side, *2 acyl side, *3 side chain or, on linkers, in order; H or OH if unused. Where a SMILES comes first, the peptide text is derived from it. Bridges are numbered along the chain shown (N, C = ends). Roman numbers before positions name the chains, in order. [ ]: non-standard residue; d: D form. ξ: configuration not given here. Actinocin(9to1) = Cc1c2oc3c(C)ccc(C(=O)[*:1])c3nc-2c(C(=O)[*:2])c(N)c1=O; ξNMeV = CNC(C(=O)O)C(C)C; ξV = CC(C)C(N)C(=O)O; Sar = CNCC(=O)O

Legend:
[1] = test system: Zika virus NS2B-NS3 protease (unlinked complex); test: Primary screen GU Rhodamine qHTS for Zika virus inhibitors: Unlinked NS2B-NS3 protease assay (AID 1347159); details: Recombinant ZIKV NS2B-NS3 protease, Rhodamine110 substrate fluorescence; series mostly up to 107 µM; note: nearly all actives have a fitted effect of over 60% in size; note: potency is the fitted concentration of half-maximal effect
In short: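 Compounds, tested up to 114 microM, were incubated for 15 minutes with 25 nM unlinked NS2B-NS3 protease at pH 8.0. Cleavage of 1.5 microM Rhodamine110 substrate was then followed by fluorescence for 15 minutes.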

[2] = test system: Zika virus NS2B-NS3 protease (linked construct); test: Primary screen NINDS Rhodamine qHTS for Zika virus inhibitors (AID 1347160); details: purified NS2B-NS3 protease, Rhodamine110 substrate fluorescence; series mostly up to 57.1 µM; note: nearly all actives have a fitted effect of over 55% in size; note: potency is the fitted concentration of half-maximal effect
In short: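 Percent inhibition, normalized to uninhibited and enzyme-free controls, is fitted to a 4-parameter Hill equation. Fluorescence change comes from a 15-min cleavage of 1.5 microM bis-peptide Rhodamine110 substrate by 25 nM linked NS2B-NS3 at room temperature.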

[3] = Confirmatory screen NINDS Rhodamine qHTS for Zika virus inhibitors (AID 1347161); details: purified enzyme assay, Rhodamine110 substrate fluorescence, 15 min; note: potency is the fitted concentration of half-maximal effect; nearly all actives have a fitted effect of over 60% in size
In short: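 qHTS dose-response: 25 nM linked protease, pH 8.0 Tris/Tween buffer, cpd titration, 15 min RT preinc, 1.5 microM Rhod110 peptide, 15 min reaction (~15% conversion), Ex480/Em540; 4-parameter Hill fit.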

[4] = Tertiary RLuc qRT-PCR qHTS assay for Zika virus inhibitors (AID 1347169); details: infected Vero cells, reporter luminescence, 48-72 h; series mostly up to 45.9 µM; note: nearly all actives have a fitted effect of over 55% in size; note: potency is the fitted concentration of half-maximal effect; for activity change, negative = inhibition: top concentration of the series differs between compounds
In short: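 Vero cells (1,000/well) infected with recombinant ZIKV-RLuc (Cambodian) at MOI 1-2 after compound addition, 48-72 hrs at 37 degrees C. Live-cell Renilla luciferase substrate added; luminescence read after 1-1.5 hrs.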

[5] = OV-KATE Cancer Cell Toxicity qHTS against the NCATS CANVASS Library (AID 1347345); details: OV-KATE cells viability, CellTiter-Glo luminescence, 72 h; series mostly up to 38.3 µM
In short: (§1)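 1000 cells/well; 4 h settle; 11-pnt titration; 72 h, 37 degrees C, 5% CO2; CellTiter-Glo, 15min RT; luminescence read.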

[6] = HPAF-II Cancer Cell Toxicity qHTS against the NCATS CANVASS Library (AID 1347346); details: HPAF-II viability, CellTiter-Glo ATP luminescence, 72 h; series mostly up to 38.3 µM; note: nearly all actives have a fitted effect of over 55% in size; note: potency is the fitted concentration of half-maximal effect
Source text: Natural products and their derivatives continue to be wellsprings of nascent therapeutic potential. However, many laboratories have limited resources for biological evaluation, leaving their previously isolated or synthesized compounds largely or completely untested. To address this issue, the Canvass library of natural products was assembled (https://tripod.nih.gov/canvass), in collaboration with academic and industry researchers, for quantitative high-throughput screening (qHTS) across a diverse set of cell-based and biochemical assays. The pure (>85% purity by liquid chromatography/mass spectrometry [LC/MS]) Canvass library of 346 natural products were submitted by 45 academic laboratories and companies around the world. […] The library was formatted into 1536-well plates and evaluated in 50 qHTS (in an 11-pnt concentration series) bioassays with broad scope of disease-relevant mechanisms. The resulting data set from 50 different assays was then systematically analyzed to identify overall trends and specific natural products with interesting biological activities. […]
Cancer Cell Toxicity protocol for cell lines COV-362, OV-KATE, OV-SAHO, UWB1.289, UWB1.289-WTBRCA1, HEK-293, HPAF-II, Panc-1005, SW1088, or U-118MG. […] 7.#Luminescence signal was acquired via the ViewLux plate reader (PerkinElmer) using a clear filter, 2 second exposure and 2x binning settings.

[7] = UWB1.289 Cancer Cell Toxicity qHTS against the NCATS CANVASS Library (AID 1347347); details: UWB1.289 viability, CellTiter-Glo luminescence, 72 h; series mostly up to 38.3 µM; note: nearly all actives have a fitted effect of over 60% in size
In short: as §1

[8] = Vero cells viability qHTS for Zika virus inhibitors (AID 1347167); details: cytotoxicity counter-screen (Zika); series mostly up to 45.9 µM
In short: (§2)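 Cells seeded at 2.5 x 10^5 cells/mL in DMEM with 4% FBS and attached overnight at 37 degrees C, then exposed to compound for 24 to 48 hours. Viability read as ATP content by CellTiter Glo luminescence.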

[9] = HepG2 cells viability qHTS for Zika virus inhibitors (AID 1347168); details: Zika counter-screen; series mostly up to 45.9 µM
In short: as §2

O=C(NCC(=O)N1CC[C@H](NC2CCC(O)(c3ccc(-c4ncccn4)cn3)CC2)C1)c1cccc(C(F)(F)F)c1 (some centres undefined)
Potency [1]: inactive | Potency [2]: inactive

Cc1cc(O)cc(Oc2cc(C)c(C(=O)O)c(O)c2)c1
Potency [1]: 14.1 µM (active) | Potency [2]: 17.8 µM (active)

C=C1C(O[C@@H]2O[C@H](CO)[C@@H](O)[C@H](O)[C@@H]2O)CC2C(C)(C)C(O)CCC2(C)C1CC/C(C)=C\CO (some centres undefined)
Potency [1]: inactive | Potency [2]: inactive

NC(=O)[C@H]1CCCCc2c1[nH]c1ccc(Cl)cc21
Potency [1]: inactive | Potency [2]: inactive

CON(C)C(=O)N1N=C(c2cc(F)ccc2F)S[C@@]1(CCCN)c1ccccc1
Potency [1]: inactive | Potency [2]: inactive

CC(C)CC1(C(=O)OCc2ccc(O[C@@H]3O[C@H](CO)[C@@H](O)[C@H](O)[C@H]3O)cc2)CC(=O)OC(C(=O)O)CC(=O)OCC2OC(O1)C(OC(=O)/C=C/c1ccc(O)cc1)C(O)C2O (some centres undefined)
Potency [1]: inactive | Potency [2]: inactive

CC(=O)N[C@H]1CCN(c2ccc(C3=NOC(CN[S+](=O)([O-])C(C)C)C3)cc2F)C1 (some centres undefined)
Potency [1]: inactive | Potency [2]: inactive

COc1c2c(c(C)c3c1C(=O)OC3)OC1(C)CC(O)C3(O)C(C)(C)OC(=O)CCC3(C)C1C2 (centres undefined)
Potency [1]: inactive | Potency [2]: inactive

CCOc1nc2cccc(C(=O)O)c2n1Cc1ccc(-c2ccccc2-c2noc(=O)[nH]2)cc1
Potency [1]: inactive | Potency [2]: inactive

CC(C)N(C[C@H]1O[C@@H](n2cnc3c(N)ncnc32)[C@H](O)[C@@H]1O)C1CC(CCc2nc3ccc(C(C)(C)C)cc3[nH]2)C1 (some centres undefined)
Potency [1]: inactive | Potency [2]: inactive

COc1cc(/C=C/CO)ccc1O[C@@H]1O[C@H](CO)[C@@H](O)[C@H](O)[C@H]1O
Potency [1]: inactive | Potency [2]: inactive

C[C@@H]1CC[C@H]2C(C)(C)[C@H](O)[C@H](O)C[C@]2(C)[C@@]12Cc1c(O)cc3c(c1O2)CNC3=O
Potency [1]: inactive | Potency [2]: inactive

NCc1c[nH]c(=S)n1C1CCc2c(F)cc(F)cc2C1 (centres undefined)
Potency [1]: inactive | Potency [2]: inactive

C[C@@H]1O[C@@H](O[C@H]2[C@H](OC(=O)C34CCC5(C)C(=CCC6C7(C)CC(O)C(O[C@@H]8O[C@H](C(=O)O)[C@@H](O)[C@H](O)[C@H]8O)C(C)(C(=O)O)C7CCC65C)C3CC(C)(C)CC4O)O[C@H](C)[C@@H](O)[C@@H]2O)[C@H](O)[C@@H](O[C@@H]2OC[C@](O)(CO)[C@H]2O[C@@H]2O[C@H](CO)[C@@H](O)[C@H](O)[C@H]2O)[C@H]1O (some centres undefined)
activity change, negative = inhibition [1]: 4.07% [at 19.1 µM] | activity change, negative = inhibition [2]: -17.8% [at 10.7 µM]

C=CC1C(O[C@@H]2O[C@H](CO)[C@@H](O)[C@H](O)[C@H]2O)OC=C(C(=O)OC)C1Cc1nccc2c1[nH]c1ccccc12 (some centres undefined)
Potency [1]: inactive | Potency [2]: inactive

N#Cc1ccc2[nH]c(O)c(-c3ccc(CN4CCOCC4)cn3)c2c1
Potency [1]: inactive | Potency [2]: inactive

COc1cc([C@H]2OC[C@@H]3[C@@H](c4ccc(O[C@@H]5O[C@H](CO)[C@@H](O)[C@H](O)[C@H]5O)c(OC)c4)OC[C@]23O)ccc1O
Potency [1]: inactive | Potency [2]: inactive

CC1CCC2C(C(=O)O)=CC3C(O)C(C)(C)CC123 (centres undefined)
Potency [1]: inactive | Potency [2]: inactive

O=S(=O)(Nc1ccc(C(O)(C(F)(F)F)C(F)(F)F)cc1)c1cccs1
Potency [1]: inactive | Potency [2]: inactive

OCC1OC(Oc2cc(O)c3c(c2)OC(c2ccc(O)cc2)C(O)C3)C(O)C1O (centres undefined)
Potency [1]: inactive | Potency [2]: inactive

O=C(O)Cc1nn(Cc2nc3cc(C(F)(F)F)ccc3s2)c(=O)c2nccnc12
Potency [1]: inactive | Potency [2]: inactive

c1nc(NC2CCCCCC2)c2cc(CNC[C@H]3CCCO3)sc2n1
Potency [1]: inactive | Potency [2]: inactive

CC1(C)CC2C3=CCC4C5(C)CCC(OC6OC(CO)C(O)C(OC7OC(CO)C(O)C(OC8OC(CO)C(O)C(OC9OC(COC%10OC(CO)C(O)C(O)C%10O)C(O)C(O)C9O)C8O)C7O)C6O)C(C)(C)C5CCC4(C)C3(C)CCC2(C(=O)O)CC1O (centres undefined)
Potency [3]: 7.42 µM (active)

CC(C)(O)/C=C1/C(=O)C(C)(C)C(=O)C(C)(C)C1(O)O[C@@H]1O[C@H](COC(=O)c2cc(O)c(O)c(O)c2)[C@@H](O)[C@H](O)[C@H]1O (some centres undefined)
Potency [4]: inactive

C/C=C/C=C/C(CC(=O)O)Nc1ccc(C=O)cc1 (centres undefined)
outcome [5]: inactive | Potency [6]: 3.75 µM (active)

CC1=C2C(=O)O[C@@H](c3ccoc3)[C@]2(C)CCC1
outcome [5]: inactive | Potency [6]: inactive | outcome [7]: inactive

Cc1c2oc3c(C)ccc(C(=O)N[C@@H]4C(=O)NC(C(C)C)C(=O)N5CCC[C@H]5C(=O)N(C)CC(=O)N(C)C(C(C)C)C(=O)O[C@@H]4C)c3nc-2c(C(=O)N[C@@H]2C(=O)NC(C(C)C)C(=O)N3CCC[C@H]3C(=O)N(C)CC(=O)N(C)C(C(C)C)C(=O)O[C@@H]2C)c(N)c1=O (some centres undefined) (I: T[ξV]P[Sar][ξNMeV] / II: T[ξV]P[Sar][ξNMeV]; ester I:1-I:C, II:1-II:C; linker I:N-II:N via Actinocin(9to1))
outcome [8]: inactive | outcome [9]: inactive | Potency [4]: 0.208 µM (active)
